Reference: article PMC7155171, “Probing the Open Global Health Chemical Diversity Library for Multistage-Active Starting Points for Next-Generation Antimalarials” (ACS Infectious Diseases, 2020)

Key:
[1] = tested on: P. berghei liver stage (PbLuc); set-up: species or system HepG2-A16-CD81; P. berghei luciferase sporozoite infection of hepatocytes, liver stage luminescence; conditions: inhibitor; for PbLuc primary screen (10uM): inhibition % (n=1): 48 h
[2] = tested on: HepG2-A16-CD81 hepatocytes; set-up: Uninfected hepatocyte viability, CellTiter-Glo luminescence; conditions: cytotoxicity primary screen, inhibitor

Structure (SMILES) | PbLuc primary screen (10uM): inhibition % (n=1) [1] [%] | PbLuc primary screen (2uM): inhibition % (n=1) [1] [%] | HepG2 toxicity primary screen (10uM): inhibition % (n=1) [2] [%]
CC(=O)N1CCCN(C(=O)CCOc2ccc(C(C)C)cc2)CC1 [DDD01298039] | 52.5 | 36.9515 | -13
Cc1[nH]n(C2CCS(=O)(=O)C2)c(=O)c1Cc1ccc(Br)cc1 (stereo not drawn) [DDD01026979] | 43.4 | 14.54 | -41.615
COc1ccc(F)cc1-c1nc2c(C3CC3)[nH]n(C)c-2n1 [DDD01250494] | -12.1 | -45.41 | -2.18
CCn1[nH]cc2nc(-c3ccc(OC)c(COC)c3)nc1-2 [DDD01253750] | -45.8 | 0.5819 | 6.34
CC(NC(=O)CCC1=NC(=C2N=CN=N2)NO1)c1ccc(F)cc1F (stereo not drawn) [DDD01068293] | 33.4 | -26.534 | -2.05
COc1cc2c(cc1-c1nc3c[nH]n(C(C)C)c-3n1)OCO2 [DDD01249461] | 7.31 | 60.13 | -6.85
Cc1cc(=O)n2nc(C3CCN(C(=O)c4ccccn4)CC3)cc2[nH]1 [DDD01057174] | 7.55 | -10.49 | -3.3635
COCC(=O)N1Cc2[nH]c3c(C)c(-c4cccs4)nn3c(=O)c2C1 [DDD01056747] | 27.2 | 46.04 | -4.81
Cc1cc(=O)n(-c2ccc3nnc(C)n3n2)[nH]1 [DDD01038570] | 6.83 | 18.99 | 9.24
CCc1ccc(C(C)NC(=O)CCC2=NC(=C3N=CN=N3)NO2)cc1 (stereo not drawn) [DDD01068289] | 38.8 | -21.47 | -1.98
COc1cccc(F)c1-c1nc2c(C3CC3)[nH]n(C)c-2n1 [DDD01246655] | -18.5 | 21.14 | 0.271
Cc1ncc(CN2CCc3c([nH]c4cc(C5CC5)nn4c3=O)C2)n1C [DDD01058398] | 47.1 | 42.53 | 6.62
CCc1c(C)nn2c(=O)cc(C3CCN(C(=O)c4ccccn4)C3)[nH]c12 (stereo not drawn) [DDD01056906] | 44.95 | -16.2 | 6.7
COCCC(=O)N1Cc2[nH]c3c(C)c(-c4cccs4)nn3c(=O)c2C1 [DDD01056578] | -5.78 | -12.93 | -1.19
CCc1nn2c(N)c(C#N)nnc2c1-c1ccc(OC)cc1 [DDD01035159] | 22.9 | 19.08 | -3.73
CCCn1ncc(-c2nc3c[nH]n(CC)c-3n2)c1C [DDD01252709] | -42.8 | -36.8 | 4.05
COc1ccc(-c2c(C)nn3c(N)c(C#N)nnc23)cc1 [DDD01035158] | 3.19 | -31.95 | -8.26
COc1cc2c(cc1-c1nc3c[nH]n(C(C)C(C)C)c-3n1)OCO2 (stereo not drawn) [DDD01255421] | 31.9 | 7.665 | 8.61
Cc1[nH]n(C2CCS(=O)(=O)C2)c(=O)c1CCc1ccccc1 (stereo not drawn) [DDD01026977] | 5.33 | -33.83 | -50.25
Cc1[nH]n(-c2ccccc2)c2nc(C(C)(C)CN3CCN(C)CC3)nc1-2 [DDD01252143] | 8.08 | 38.49 | -2.13
Cc1ccc(S(=O)(=O)Cc2noc([C@@H]3C[C@@H](O)CN3C(C)C)n2)cc1 [DDD01025534] | 44.5 | 0.1961 | 0.317
Cc1[nH]n(C2CCCC2)c2nc(C(C)(C)CN3CCN(C)CC3)nc1-2 [DDD01248613] | 49.4 | 34.18 | -6.61
